The results in this text go back to PubChem BioAssay.

Unmarked numbers belong to inactive results. For some assays here: Entries with a potency or affinity are not part of this list. Calls of active or inactive are those of the source. Unless noted, the rule behind the calls is not given here.

Assay [1] is described as follows: antimalarial activity against Dd2 strain (AID 2302;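 active = growth inhibition above 50% at the single 2 µM test dose, taken to imply half-maximal potency below 2 µM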;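 note: 0% = DMSO untreated growth and 100% = chloroquine plus artemisinin killed control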). The settings on record: P. falciparum Dd2 in RBCs, LDH growth readout, 72 h; at 2 µM; active compounds read high.
Assay [2] can be described thus: HepG2 cytotoxicity, primary screen, cytotoxicity control for P. falciparum antimalarial project, cell-based, ATP luminescence (AID 2303;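 active = inhibition above 50%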;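 note: 0% = DMSO wells and 100% = digitonin-killed cells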). The settings on record: HepG2 viability, 24-48 h, at 10 µM, active compounds read high.
The target of assay [3] is L-lactate dehydrogenase (Plasmodium falciparum (isolate CDC / Honduras)) (UniProt Q27743). Briefly: PfLDH activity inhibition – cell lysate, 3D7 strain, counter-screen for P. falciparum growth inhibition project (AID 2304).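 Note: 0% = vehicle and 100% = reference inhibitor.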 The conditions noted are these: P. falciparum 3D7 crude extract, LDH APAD/NBT absorbance; at 2 µM; active compounds read high. A general note: The purpose of a counterscreen is to sort out artefacts and off-target activity.
L-lactate dehydrogenase (Plasmodium falciparum (isolate CDC / Honduras)), sequence (Q27743 whole entry, looked up): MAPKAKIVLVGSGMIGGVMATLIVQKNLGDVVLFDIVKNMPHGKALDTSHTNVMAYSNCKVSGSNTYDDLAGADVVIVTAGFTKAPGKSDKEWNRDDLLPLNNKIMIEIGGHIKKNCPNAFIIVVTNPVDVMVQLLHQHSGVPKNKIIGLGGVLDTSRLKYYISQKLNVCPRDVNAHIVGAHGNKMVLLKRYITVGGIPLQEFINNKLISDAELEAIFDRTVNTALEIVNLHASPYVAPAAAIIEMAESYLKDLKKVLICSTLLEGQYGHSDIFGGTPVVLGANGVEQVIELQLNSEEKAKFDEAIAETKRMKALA

A short description of assay [4]: inhibition of 3D7 malaria parasite growth – strain 3D7 (AID 2306).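 Note: 0% = DMSO wells and 100% = chloroquine plus artemisinin control wells.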 The settings on record: P. falciparum 3D7 erythrocytic growth, LDH absorbance, 72 h; at 2 µM; active compounds read high.
The target of assay [5] is Calcium-dependent protein kinase 1 (Plasmodium falciparum (isolate 3D7)) (UniProt P62344). Briefly: PfCDPK1 kinase inhibitors, biochemical, TCAMS library (AID 1159585; cut-off not given, nearly all actives have IC50 up to about 0.98 µM;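 note: inhibitors leave more ATP so luminescence rises with inhibition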). The settings on record: recombinant PfCDPK1, Kinase-Glo ATP depletion luminescence. In general terms: In Kinase-Glo more light means more ATP remaining.
Calcium-dependent protein kinase 1 (Plasmodium falciparum (isolate 3D7)), sequence (P62344 whole entry, looked up): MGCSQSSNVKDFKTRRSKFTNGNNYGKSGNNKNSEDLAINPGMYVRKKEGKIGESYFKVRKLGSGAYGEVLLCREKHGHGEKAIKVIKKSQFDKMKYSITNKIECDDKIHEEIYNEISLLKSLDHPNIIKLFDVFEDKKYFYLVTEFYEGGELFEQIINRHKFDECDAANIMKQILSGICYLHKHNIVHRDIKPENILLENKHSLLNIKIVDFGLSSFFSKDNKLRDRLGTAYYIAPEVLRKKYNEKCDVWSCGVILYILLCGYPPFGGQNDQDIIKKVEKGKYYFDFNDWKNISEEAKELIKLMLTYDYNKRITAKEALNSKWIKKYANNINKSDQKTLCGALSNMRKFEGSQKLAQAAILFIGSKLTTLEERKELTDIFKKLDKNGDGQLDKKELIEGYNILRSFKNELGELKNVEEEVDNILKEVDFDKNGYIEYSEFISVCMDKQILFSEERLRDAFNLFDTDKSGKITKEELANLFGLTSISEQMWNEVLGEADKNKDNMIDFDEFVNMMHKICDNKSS
Assay [6] concerns the target Plasmodium falciparum protein kinase 6 (PK6, PF3D7_1337100) (UniProt Q8IDW1). Briefly: PfPK6 kinase inhibitors, biochemical, TCAMS library (AID 1159586). The settings on record: recombinant PfPK6, Kinase-Glo ATP depletion luminescence.
In assay [7] the target is Protein kinase 7 (PK7), Plasmodium falciparum 3D7 (PF3D7_0213400) (UniProt Q7YTF7). Briefly: inhibition of Plasmodium PK7 catalytic activity – biochemical, TCAMS antimalarial set, Kinase-Glo luminescence (AID 1159587). The settings on record: recombinant PfPK7, Kinase-Glo ATP depletion luminescence.
Protein kinase 7 (PK7), Plasmodium falciparum 3D7 (PF3D7_0213400), sequence (Q7YTF7 1-343): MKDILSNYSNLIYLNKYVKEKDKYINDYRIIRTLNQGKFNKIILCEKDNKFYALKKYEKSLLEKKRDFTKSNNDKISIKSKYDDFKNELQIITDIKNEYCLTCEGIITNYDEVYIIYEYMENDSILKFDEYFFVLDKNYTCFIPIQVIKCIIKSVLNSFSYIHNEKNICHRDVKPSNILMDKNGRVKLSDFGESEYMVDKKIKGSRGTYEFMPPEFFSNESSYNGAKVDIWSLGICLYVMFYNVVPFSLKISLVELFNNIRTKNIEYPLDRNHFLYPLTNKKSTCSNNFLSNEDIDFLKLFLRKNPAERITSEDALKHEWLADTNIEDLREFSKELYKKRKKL
For assay [8], the target named is Calcium-dependent protein kinase 4 (Plasmodium falciparum (isolate 3D7)) (UniProt Q8IBS5). Briefly: PfCDPK4 kinase inhibitors, biochemical, TCAMS library (AID 1159588; cut-off not given, nearly all actives have IC50 up to about 0.91 µM). The settings on record: recombinant PfCDPK4, Kinase-Glo ATP depletion luminescence.
Calcium-dependent protein kinase 4 (Plasmodium falciparum (isolate 3D7)), sequence (Q8IBS5 whole entry, looked up): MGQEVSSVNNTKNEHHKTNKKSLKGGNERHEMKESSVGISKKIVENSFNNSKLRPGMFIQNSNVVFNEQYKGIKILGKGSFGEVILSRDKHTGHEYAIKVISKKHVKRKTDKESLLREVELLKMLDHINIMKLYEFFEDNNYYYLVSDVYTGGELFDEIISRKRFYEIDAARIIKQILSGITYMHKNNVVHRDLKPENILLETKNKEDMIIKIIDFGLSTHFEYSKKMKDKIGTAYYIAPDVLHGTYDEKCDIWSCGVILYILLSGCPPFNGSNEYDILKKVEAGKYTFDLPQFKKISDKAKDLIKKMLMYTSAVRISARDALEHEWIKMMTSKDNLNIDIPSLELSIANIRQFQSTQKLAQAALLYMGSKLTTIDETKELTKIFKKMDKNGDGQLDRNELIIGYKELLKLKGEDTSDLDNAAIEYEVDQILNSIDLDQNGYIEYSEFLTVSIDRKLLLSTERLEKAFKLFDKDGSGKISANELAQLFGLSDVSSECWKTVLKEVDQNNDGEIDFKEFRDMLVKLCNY

Plasmodium falciparum protein kinase 6 (PK6, PF3D7_1337100), sequence (Q8IDW1 1-305): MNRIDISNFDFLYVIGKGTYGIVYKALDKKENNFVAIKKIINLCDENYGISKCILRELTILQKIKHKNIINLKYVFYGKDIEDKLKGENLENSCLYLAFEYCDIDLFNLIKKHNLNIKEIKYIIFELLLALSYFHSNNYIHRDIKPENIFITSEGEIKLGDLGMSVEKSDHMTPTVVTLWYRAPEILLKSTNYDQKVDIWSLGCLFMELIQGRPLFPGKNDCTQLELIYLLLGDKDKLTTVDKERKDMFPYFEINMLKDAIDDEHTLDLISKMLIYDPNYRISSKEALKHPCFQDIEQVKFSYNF

As for `O=C(Nc1ccc2oc(-c3ccc(Br)cc3)nc2c1)c1ccc([N+](=O)[O-])o1`, the growth inhibition in assay [1] was 21%; in assay [4] it was 92% (active). The inhibition in assay [2] is 9%; in assay [3], 2%. Also, the result in assay [5], in assay [6], in assay [7] and in assay [8] was inactive.

Take `Cc1csc2nc(-c3ccccn3)nc(Nc3ccc4ncsc4c3)c12`: the growth inhibition in assay [1] was 91% (active); in assay [4] it was 85% (active). Moreover, the inhibition in assay [2] is -3%; in assay [3] it was 3%. Also, the result in assay [5], in assay [6], in assay [7] and in assay [8] was inactive.

For the compound `Cc1cnc(CN(Cc2ccc(-c3ccc(CNCCc4ccc(S(C)(=O)=O)cc4)cn3)cc2)C(=O)c2ccc([N+](=O)[O-])c(C)c2)cn1`, the figures for the growth inhibition in assay [1] and in assay [4] were 15% and 93% (active), respectively. Also, the values for the inhibition in assay [2] and in assay [3] were -4% and 4%, respectively. Moreover, the result in assay [5], in assay [6], in assay [7] and in assay [8] was inactive.

Regarding `COc1ccc(-c2ccc(NC(=O)c3ccc(Cl)cc3)cc2)cc1CN1CCN(C)CC1`, the values for the growth inhibition in assay [1] and in assay [4] were 23% and 86% (active), respectively. In addition, the inhibition in assay [2] is 36%; in assay [3], 7%. Also, the result in assay [5], in assay [6], in assay [7] and in assay [8] was inactive.

Regarding `CCn1cc(C(=O)O)c(=O)c2cc(F)c(N3CCN(S(=O)(=O)c4ccc(N)cc4)CC3)cc21`, the results for the growth inhibition in assay [1] and in assay [4] were 79% (active) and 90% (active), respectively. In addition, the values for the inhibition in assay [2] and in assay [3] were -2% and 4%, respectively. Besides, the result in assay [5], in assay [6], in assay [7] and in assay [8] was inactive.

`O=C(CCCCCNC(=O)c1ccc(O)c(-c2cccc(C(F)(F)F)c2)c1)NCCN1CCCCC1`: the growth inhibition in assay [1] was 0%; in assay [4] it was 99% (active). The inhibition in assay [2] was -5%; in assay [3], 4%. Also, the outcome in assay [5], in assay [6], in assay [7] and in assay [8] was inactive.

In the case of `Oc1ccc(CCNc2nc(NCc3ccccc3Oc3ccc(C(F)(F)F)cc3)nc(N3CCNCC3)n2)cc1`, the figures for the growth inhibition in assay [1] and in assay [4] were 2% and 86% (active), respectively. Further, the inhibition in assay [2] is 26%; in assay [3] it was 0%. In addition, the outcome in assay [5], in assay [6], in assay [7] and in assay [8] was inactive.

As for `O=C(NCCCCN1CCC(c2ccc3c(c2OCC2COCO2)CCCC3)CC1)c1ccc(-c2ccc(C(F)(F)F)cc2)cc1` (configuration not stated), the growth inhibition in assay [1] was 45%; in assay [4], 99% (active). Also, the inhibition in assay [2] was 91% (active); in assay [3] it was -2%. The result in assay [5], in assay [6], in assay [7] and in assay [8] was inactive.

In the case of `CCc1[nH]nc(C(=O)Nc2cccc(N3CCCC3)c2)c1C`, the growth inhibition is 52% (active) in assay [1] and 81% (active) in assay [4]. Also, the inhibition in assay [2] is 15%; in assay [3] it was 1%. The outcome in assay [5], in assay [6], in assay [7] and in assay [8] was inactive.

With `COc1ccc(-c2ccccc2OCCCNc2nc(NCCc3ccc(O)cc3)nc(N3CCNCC3)n2)cc1`, the figures for the growth inhibition in assay [1] and in assay [4] were 3% and 99% (active), respectively. Besides, the inhibition in assay [2] is 36%; in assay [3], -1%. Moreover, the outcome in assay [5], in assay [6], in assay [7] and in assay [8] was inactive.

As to `O=C(CN1CCC2(CCC1=O)CC(=O)c1ccccc1O2)NCCN1CCOCC1` (configuration not stated), the growth inhibition in assay [1] is -4%; in assay [4], 101% (active). Moreover, the inhibition in assay [2] was 6%; in assay [3], -4%. In addition, the outcome in assay [5], in assay [6], in assay [7] and in assay [8] was inactive.

Turning to `COCCCNc1nc2cc(OC)c(OC)cc2c2nc(-c3ccccc3)nn12`, the growth inhibition in assay [1] was 97% (active); in assay [4] it was 95% (active). The inhibition in assay [2] is 6%; in assay [3], -6%. The result in assay [5], in assay [6], in assay [7] and in assay [8] was inactive.

For the compound `O=[N+]([O-])c1ccc(-c2ccc(C=NNc3nc(Nc4ccccc4)nc(Nc4ccccc4)n3)o2)cc1`, the growth inhibition in assay [1] is 12%; in assay [4] it was 91% (active). In addition, the inhibition was -4% in assay [2] and 1% in assay [3]. Also, the outcome in assay [5], in assay [6], in assay [7] and in assay [8] was inactive.

Turning to `O=C(Cc1cccnc1)Nc1cccc(-c2cccc(-c3nc4ccc(C(F)(F)F)cc4[nH]3)c2)c1`, the growth inhibition is 38% in assay [1] and 99% (active) in assay [4]. The inhibition is 42% in assay [2] and -7% in assay [3]. Besides, the result in assay [5], in assay [6], in assay [7] and in assay [8] was inactive.

With `COc1ccc(NC(=O)/C=C/c2cc(F)cc(C(F)(F)F)c2)cc1OCCN(C(C)C)C(C)C`, the growth inhibition in assay [1] is 21%; in assay [4] it was 97% (active). In addition, the figures for the inhibition in assay [2] and in assay [3] were 18% and -3%, respectively. In addition, the result in assay [5], in assay [6], in assay [7] and in assay [8] was inactive.

Regarding `c1cc(-c2ccc(CNCc3ccc(-c4csnn4)cc3)cc2)cc(-c2nc3ccccc3[nH]2)c1`, the figures for the growth inhibition in assay [1] and in assay [4] were 96% (active) and 100% (active), respectively. The values for the inhibition in assay [2] and in assay [3] were 60% (active) and -7%, respectively. The result in assay [5], in assay [6], in assay [7] and in assay [8] was inactive.

In the case of `CCn1c(CN2CCN(Cc3ccccc3)CC2)nc2cc(NC(=O)c3cccs3)ccc21`, the growth inhibition was 95% (active) in assay [1] and 97% (active) in assay [4]. Besides, the inhibition in assay [2] was 0%; in assay [3] it was 2%. Also, the outcome in assay [5], in assay [6], in assay [7] and in assay [8] was inactive.

Take `Cc1ccc(C)c(Sc2ccc(NC(=O)CN3CCN(C(=O)c4ccco4)CC3)cc2)c1`: the figures for the growth inhibition in assay [1] and in assay [4] were 93% (active) and 96% (active), respectively. The inhibition was 28% in assay [2] and 1% in assay [3]. In addition, the outcome in assay [5], in assay [6], in assay [7] and in assay [8] was inactive.

As for `CCC(=O)N(c1ccccc1)C1CCN(CCCC(NC(=O)Nc2cc(C(F)(F)F)cc(C(F)(F)F)c2)c2ccc(Cl)c(Cl)c2)CC1` (configuration not stated), the values for the growth inhibition in assay [1] and in assay [4] were 18% and 99% (active), respectively. Moreover, the values for the inhibition in assay [2] and in assay [3] were 29% and -5%, respectively. Further, the outcome in assay [5], in assay [6], in assay [7] and in assay [8] was inactive.

As a reminder, the inhibition is the change of the read-out against control, counted positive when it falls.
